For some assays here: Potency and affinity values are given separately.
Legend:
Parameters in all cases: scale not given: direction of the effect not stated beside the values
[1] = target: Protein translocase subunit SecA (Escherichia coli (strain K12)) (UniProt P10408); experiment: Assay to Identify E. coli SecA ATPase Inhibitors; format: functional; details: 30 µM
[2] = target: T1, Ubiquitin-activating enzyme e1, putative (Leishmania donovani (strain BPK282A1)) (UniProt E9BSI1); experiment: Leishmania donovani Ubiquitin Activating Enzyme (LdE1); format: functional; details: 30 µM
T1 sequence (whole entry): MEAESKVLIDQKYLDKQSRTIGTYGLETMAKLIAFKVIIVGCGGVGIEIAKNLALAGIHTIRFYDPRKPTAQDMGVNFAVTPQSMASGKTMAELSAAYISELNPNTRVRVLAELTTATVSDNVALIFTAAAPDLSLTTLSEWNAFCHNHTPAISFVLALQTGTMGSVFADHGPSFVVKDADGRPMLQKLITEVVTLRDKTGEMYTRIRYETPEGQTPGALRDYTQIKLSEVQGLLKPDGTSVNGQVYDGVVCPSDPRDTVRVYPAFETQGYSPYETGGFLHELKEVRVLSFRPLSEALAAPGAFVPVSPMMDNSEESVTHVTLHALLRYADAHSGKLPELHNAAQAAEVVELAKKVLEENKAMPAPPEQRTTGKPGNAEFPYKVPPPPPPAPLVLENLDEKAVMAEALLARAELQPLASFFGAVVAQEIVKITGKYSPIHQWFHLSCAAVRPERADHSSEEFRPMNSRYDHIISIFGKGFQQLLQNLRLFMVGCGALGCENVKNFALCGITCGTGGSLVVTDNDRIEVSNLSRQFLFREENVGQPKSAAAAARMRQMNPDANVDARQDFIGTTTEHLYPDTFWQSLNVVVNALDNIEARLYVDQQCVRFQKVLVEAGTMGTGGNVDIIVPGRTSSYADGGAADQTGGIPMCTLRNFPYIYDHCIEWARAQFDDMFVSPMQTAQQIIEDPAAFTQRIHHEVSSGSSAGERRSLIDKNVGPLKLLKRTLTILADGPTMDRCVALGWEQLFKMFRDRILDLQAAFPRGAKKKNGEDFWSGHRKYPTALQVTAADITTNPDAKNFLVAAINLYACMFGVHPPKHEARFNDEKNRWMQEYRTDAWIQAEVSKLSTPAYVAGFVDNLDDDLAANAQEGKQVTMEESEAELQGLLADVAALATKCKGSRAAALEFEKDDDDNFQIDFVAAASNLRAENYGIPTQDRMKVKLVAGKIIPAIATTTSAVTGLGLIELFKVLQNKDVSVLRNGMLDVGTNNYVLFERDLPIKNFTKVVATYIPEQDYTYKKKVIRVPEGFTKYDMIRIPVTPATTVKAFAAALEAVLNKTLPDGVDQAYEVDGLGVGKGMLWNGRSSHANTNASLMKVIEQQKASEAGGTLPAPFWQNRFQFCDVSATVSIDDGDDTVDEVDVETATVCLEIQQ

[3] = target: AMP-activated protein kinase, AMPK (Homo sapiens) (UniProt P54646+O43741+P54619+Q9UGJ0+Q9Y478+Q13131+Q9UGI9); experiment: AMP-dependent Kinase enzyme assay. An in vitro enzyme assay that detects ADP turnover that is directly proportional to AMPK activity. This uses naive AMPK that is activated during the assay with MK-8722; format: functional; details: 30 µM
[4] = target: Sialic acid-binding Ig-like lectin 9 (Homo sapiens) (UniProt Q9Y336); experiment: Hs-Siglec9 ALPHAscreen SOP 20170721; details: 10 µM
[5] = test system: Trypanosoma cruzi; experiment: Trypanosoma cruzi phosphomannomutase and mannose-1-phosphate guanylyltransferase assay; format: functional; details: 10 µM
[6] = target: T2, Arginase-2, mitochondrial (Homo sapiens) (UniProt P78540); experiment: in vitro enzyme assay to detect the production of urea directly proportional to the activity of Arginase II; format: functional; details: 33.3 µM; note: in the data most compounds retested in dose-response had high values
T2 sequence (whole entry): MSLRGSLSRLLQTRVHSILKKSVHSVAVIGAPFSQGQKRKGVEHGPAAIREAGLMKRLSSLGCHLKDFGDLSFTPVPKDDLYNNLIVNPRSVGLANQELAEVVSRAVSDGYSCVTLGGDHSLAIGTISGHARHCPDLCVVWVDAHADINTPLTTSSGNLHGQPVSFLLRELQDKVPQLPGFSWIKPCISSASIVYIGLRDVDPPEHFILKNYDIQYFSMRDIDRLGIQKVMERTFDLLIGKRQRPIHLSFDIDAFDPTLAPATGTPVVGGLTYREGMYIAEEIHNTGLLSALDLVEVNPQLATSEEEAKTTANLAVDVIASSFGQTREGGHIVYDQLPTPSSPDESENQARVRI

[7] = target: T3, Proteasome subunit beta (Trypanosoma cruzi) (UniProt O96673); experiment: Trypanosoma cruzi proteasome chymotrypsin-like activity (TcProtChymo) assay.; note: in the data most compounds retested in dose-response had high values; format: functional; details: 9.37 µM
T3 sequence (whole entry): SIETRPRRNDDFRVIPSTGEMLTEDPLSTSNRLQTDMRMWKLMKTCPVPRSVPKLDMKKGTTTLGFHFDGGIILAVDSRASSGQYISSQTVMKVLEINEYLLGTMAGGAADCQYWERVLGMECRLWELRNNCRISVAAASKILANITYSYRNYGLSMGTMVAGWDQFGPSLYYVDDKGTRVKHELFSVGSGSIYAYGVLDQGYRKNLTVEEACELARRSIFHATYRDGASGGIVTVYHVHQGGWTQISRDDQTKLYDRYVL

[8] = species: Homo sapiens; experiment: To identify inhibition of the IFN signalling (Jak-Stat) pathway via expression of an eGFP reporter gene under the control of an IFN-stimulated response element (ISRE) containing MxA promoter.; format: functional; details: 30 µM
[9] = target: T4, Tyrosyl-tRNA synthetase, putative (Trypanosoma cruzi (strain CL Brener)) (UniProt Q4DSP6); experiment: Trypanosoma cruzi tyrosyl tRNA synthetase (TcYRS) _High Tyrosine SOP; format: functional; details: 30 µM; note: in the data most compounds retested in dose-response had high values
T4 sequence (whole entry): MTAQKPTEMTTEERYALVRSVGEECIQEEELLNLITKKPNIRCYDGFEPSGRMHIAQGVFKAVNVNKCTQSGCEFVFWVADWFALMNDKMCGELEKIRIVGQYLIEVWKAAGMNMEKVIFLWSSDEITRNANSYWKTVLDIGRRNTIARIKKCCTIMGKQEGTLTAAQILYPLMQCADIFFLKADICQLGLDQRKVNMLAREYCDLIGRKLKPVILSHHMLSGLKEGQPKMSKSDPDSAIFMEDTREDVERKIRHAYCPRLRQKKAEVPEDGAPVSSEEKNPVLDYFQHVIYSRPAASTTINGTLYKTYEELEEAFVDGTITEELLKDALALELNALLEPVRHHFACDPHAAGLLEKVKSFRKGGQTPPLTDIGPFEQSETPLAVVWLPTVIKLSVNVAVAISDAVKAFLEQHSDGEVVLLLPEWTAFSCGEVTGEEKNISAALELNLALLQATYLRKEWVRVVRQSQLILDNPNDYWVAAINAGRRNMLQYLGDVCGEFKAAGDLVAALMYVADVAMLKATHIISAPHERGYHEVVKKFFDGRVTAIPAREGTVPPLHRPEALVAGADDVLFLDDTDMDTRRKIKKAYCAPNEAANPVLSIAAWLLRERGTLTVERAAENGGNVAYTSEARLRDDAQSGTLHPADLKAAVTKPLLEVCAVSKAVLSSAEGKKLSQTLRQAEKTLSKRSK

[10] = target: T4, Tyrosyl-tRNA synthetase, putative (Trypanosoma cruzi (strain CL Brener)); experiment: Trypanosoma cruzi tyrosyl tRNA synthetase (TcYRS) SOP; format: functional; details: 30 µM
[11] = target: Chromo domain-containing protein 1 (Saccharomyces cerevisiae (strain ATCC 204508 / S288c) (Baker's yeast)) (UniProt P32657); experiment: ScCHD-1 Enzyme Inhibition Assay; format: functional; details: 30 µM; note: in the data most compounds retested in dose-response had high values
Sequence of Chromo domain-containing protein 1 (Saccharomyces cerevisiae (strain ATCC 204508 / S288c) (Baker's yeast)) (P32657 whole entry, the tested form may be a part): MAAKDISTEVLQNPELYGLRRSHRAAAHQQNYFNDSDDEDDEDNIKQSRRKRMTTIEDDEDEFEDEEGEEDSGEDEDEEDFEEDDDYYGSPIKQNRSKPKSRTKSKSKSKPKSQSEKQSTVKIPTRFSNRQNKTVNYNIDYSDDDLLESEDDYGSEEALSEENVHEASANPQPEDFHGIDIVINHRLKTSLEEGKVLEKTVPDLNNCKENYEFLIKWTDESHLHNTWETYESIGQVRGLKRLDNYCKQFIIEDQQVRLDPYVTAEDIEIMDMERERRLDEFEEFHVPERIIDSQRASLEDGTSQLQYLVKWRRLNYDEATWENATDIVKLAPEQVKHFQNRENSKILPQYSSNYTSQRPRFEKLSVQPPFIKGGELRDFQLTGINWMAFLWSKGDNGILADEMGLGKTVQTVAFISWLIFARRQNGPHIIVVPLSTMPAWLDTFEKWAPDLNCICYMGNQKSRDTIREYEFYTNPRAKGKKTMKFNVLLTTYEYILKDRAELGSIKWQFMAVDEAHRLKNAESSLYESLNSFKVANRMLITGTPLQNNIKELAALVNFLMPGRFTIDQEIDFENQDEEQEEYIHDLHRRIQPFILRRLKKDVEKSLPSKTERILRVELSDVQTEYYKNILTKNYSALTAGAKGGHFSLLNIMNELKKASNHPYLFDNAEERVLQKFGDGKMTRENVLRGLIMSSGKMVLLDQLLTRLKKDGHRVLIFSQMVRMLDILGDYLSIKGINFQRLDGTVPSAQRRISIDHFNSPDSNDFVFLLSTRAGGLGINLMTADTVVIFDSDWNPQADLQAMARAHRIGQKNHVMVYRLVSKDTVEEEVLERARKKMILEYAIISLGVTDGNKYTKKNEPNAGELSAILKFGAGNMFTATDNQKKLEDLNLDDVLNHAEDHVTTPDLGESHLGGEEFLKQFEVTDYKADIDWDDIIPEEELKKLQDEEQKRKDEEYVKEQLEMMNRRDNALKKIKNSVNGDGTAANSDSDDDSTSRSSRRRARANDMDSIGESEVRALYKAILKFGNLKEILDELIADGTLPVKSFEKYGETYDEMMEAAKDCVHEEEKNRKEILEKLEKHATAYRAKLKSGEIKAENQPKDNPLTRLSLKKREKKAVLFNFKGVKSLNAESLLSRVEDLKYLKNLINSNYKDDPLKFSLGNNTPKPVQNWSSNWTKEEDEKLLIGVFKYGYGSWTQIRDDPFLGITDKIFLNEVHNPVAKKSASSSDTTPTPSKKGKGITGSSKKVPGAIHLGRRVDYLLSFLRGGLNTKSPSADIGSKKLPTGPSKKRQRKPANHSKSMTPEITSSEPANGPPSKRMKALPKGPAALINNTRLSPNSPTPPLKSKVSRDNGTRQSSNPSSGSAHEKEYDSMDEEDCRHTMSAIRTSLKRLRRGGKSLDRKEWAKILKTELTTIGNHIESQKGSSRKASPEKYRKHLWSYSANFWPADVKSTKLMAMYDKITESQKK

Sequence of Protein translocase subunit SecA (Escherichia coli (strain K12)) (P10408 whole entry): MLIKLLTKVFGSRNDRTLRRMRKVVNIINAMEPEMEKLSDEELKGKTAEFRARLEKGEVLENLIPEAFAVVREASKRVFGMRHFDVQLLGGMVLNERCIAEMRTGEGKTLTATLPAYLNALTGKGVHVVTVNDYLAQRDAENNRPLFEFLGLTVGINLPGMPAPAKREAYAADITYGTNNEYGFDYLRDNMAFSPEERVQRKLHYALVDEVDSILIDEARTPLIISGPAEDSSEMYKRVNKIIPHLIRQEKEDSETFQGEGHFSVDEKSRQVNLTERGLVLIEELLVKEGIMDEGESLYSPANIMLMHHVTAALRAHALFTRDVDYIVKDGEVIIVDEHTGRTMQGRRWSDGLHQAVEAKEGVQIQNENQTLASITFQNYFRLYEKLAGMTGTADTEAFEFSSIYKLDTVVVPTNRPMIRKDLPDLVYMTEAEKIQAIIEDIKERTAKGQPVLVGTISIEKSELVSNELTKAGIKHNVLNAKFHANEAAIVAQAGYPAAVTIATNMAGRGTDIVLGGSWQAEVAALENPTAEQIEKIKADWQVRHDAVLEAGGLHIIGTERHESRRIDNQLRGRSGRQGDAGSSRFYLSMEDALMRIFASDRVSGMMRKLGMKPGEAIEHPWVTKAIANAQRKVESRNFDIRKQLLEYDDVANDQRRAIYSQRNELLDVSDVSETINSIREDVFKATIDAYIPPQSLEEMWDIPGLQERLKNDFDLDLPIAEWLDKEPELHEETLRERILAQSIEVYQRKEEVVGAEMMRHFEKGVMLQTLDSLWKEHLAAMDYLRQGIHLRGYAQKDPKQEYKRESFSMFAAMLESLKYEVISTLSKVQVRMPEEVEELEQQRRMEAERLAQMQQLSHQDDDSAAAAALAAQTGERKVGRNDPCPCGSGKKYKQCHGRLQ
Sequence of Sialic acid-binding Ig-like lectin 9 (Homo sapiens) (Q9Y336 whole entry): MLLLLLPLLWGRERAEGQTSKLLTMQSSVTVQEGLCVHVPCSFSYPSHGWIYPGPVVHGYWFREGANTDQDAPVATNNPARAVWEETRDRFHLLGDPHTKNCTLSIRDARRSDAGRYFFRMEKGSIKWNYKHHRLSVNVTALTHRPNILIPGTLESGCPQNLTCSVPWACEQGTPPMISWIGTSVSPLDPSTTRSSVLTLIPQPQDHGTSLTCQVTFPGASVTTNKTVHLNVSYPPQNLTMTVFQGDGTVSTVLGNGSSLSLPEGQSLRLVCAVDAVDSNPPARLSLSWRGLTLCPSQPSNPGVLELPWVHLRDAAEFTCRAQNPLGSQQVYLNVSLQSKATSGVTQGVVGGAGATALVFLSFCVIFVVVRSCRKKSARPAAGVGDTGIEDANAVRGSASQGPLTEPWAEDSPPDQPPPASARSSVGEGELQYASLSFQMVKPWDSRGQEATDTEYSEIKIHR

Compound | Percent Effect [1] | Percent Effect [2] | Percent Effect [3] | Percent Effect [4] | Percent Effect [5] | Percent Effect [6] | Percent Effect [7] | Percent Effect [8] | Percent Effect [9] | Percent Effect [10] | Percent Effect [11]
Cc1ccc2cc(CNCCCN3CCOCC3)c(=O)[nH]c2c1 | -3.73% | 4.05% | 11.3% | 5.46% | 0.395% | -0.696% | 6.08% | 12% | 5.38% | 9.09% | -7.66%
CCC(OC)C(=O)N1CCc2nc(NC)nc(C(=O)N3CCCC3)c2C1 (stereo unspecified) | -2.18% | 2.74% | -1.95% | 7.16% | -1.39% | -9.58% | 15.5% | 19.2% | 5.21% | 16.1% | -3.16%
CCN1C[C@@H]2[C@@H](OC)CCN(S(=O)(=O)c3ccccc3F)[C@@H]2C1 | -2.71% | 5.33% | 11.3% | 0.304% | -2.56% | 4.43% | 0.793% | 4.67% | -1.06% | 3.85% | -0.244%
O=C(c1ccc(NC2CC2)nc1)N1CCCC(n2cccn2)C1 (stereo unspecified) | -6.81% | 5.26% | -1.25% | 1.67% | -4.51% | 2.3% | 3.51% | 18.5% | 0.49% | 7.32% | -0.025%
Cn1cc(-c2csc(N3CCOCC3)n2)cn1 | -3.35% | 1.39% | -45.6% | -2.23% | 1.26% | 2.21% | 0.702% | 1.08% | 15.8% | 28.2% | -0.624%
CCc1cccc(N2CCC(NC(=O)c3ccc(=O)[nH]n3)CC2)c1 | -0.605% | 3.8% | 2.33% | 1.07% | -4.82% | 4.52% | 15.8% | 21% | 5.21% | 15.2% | -11.3%
O=C1CC(c2cccc(O)c2)c2c(c(C(=O)O)cn2-c2ccccc2)N1 (stereo unspecified) | -3.46% | 1.33% | -385% | 1.46% | -3.34% | -5.81% | 14.6% | 7.35% | 0% | -5.13% | -11.7%
CS(=O)(=O)NCc1nnc2n1CCN(Cc1cccs1)C2 | -3.62% | 2.7% | 7.63% | -1.91% | 0.684% | -3.5% | 13.5% | 6.95% | 5.41% | 12.8% | 3.73%
N#Cc1ccccc1OCCN1CCC(N2CCNC2=O)CC1 | -1.9% | 5.41% | -4.78% | 2.6% | 0.65% | -1.29% | 6.28% | 8.35% | 6.93% | 13.4% | -0.203%
CC(C)NC(=O)C1CN(C(N)=O)Cc2ccnn2C1 (stereo unspecified) | -0.679% | 10.7% | 5.48% | 1.25% | 0.579% | -58.2% | 9.91% | 0.0597% | 3.12% | 15% | -5.6%
c1csc(CN2CCO[C@H]3[C@H](OCCN4CCCC4)CC[C@@H]32)n1 | -4.05% | 7.79% | 0.971% | 16% | -0.885% | -57.9% | 8.15% | 10.2% | 2.15% | 11.1% | -0.273%
Cc1csc(N2CCN(CCc3ccccn3)CC2C)n1 (stereo unspecified) | -0.657% | 8.22% | -7.28% | 9.14% | 6.07% | -3.64% | 4.79% | 17.9% | 4.3% | 5% | -1.43%
CNc1cc2c(nn1)CCN(C(=O)C1CCCc3ccccc31)C2 (stereo unspecified) | -1.49% | 7.59% | -8.51% | 1.73% | -4.44% | 4.18% | -2.38% | 8.64% | 5.42% | 3.8% | -3.47%
Cc1n[nH]c(C2CN(C(=O)c3ccnc(C4CC4)n3)CCO2)n1 (stereo unspecified) | -1.78% | 10.4% | 5.44% | 10.3% | -0.0979% | 5.26% | 9.78% | -6.73% | 5.71% | -23.5% | -12.2%
CCc1ccc(C(=O)N2CCCC(n3cncn3)C2)o1 (stereo unspecified) | -10.1% | -4.17% | -1.09% | -2.11% | -2.82% | -2.21% | 7.37% | 4.2% | 3.16% | -2.56% | 3.19%
CNC(=O)C1CCN(C(=O)c2cccn2Cc2cccs2)CC1 | -4.47% | -2.6% | 1.37% | -5.3% | -5.99% | 2.85% | 6.25% | 40.1% | 6.8% | 9.76% | -7.72%

Reference: ChEMBL document CHEMBL3988442, “University of Dundee, Small-Polar-MMV Screening Library” (2021)
